From PubChem BioAssay (EPA / NIEHS)
Calls of active or inactive are those of the source. How the source made its calls: active means hit-call score of the fitted dose curve at least 0.9, where 1 is the maximum; inactive means score below 0.9.

Test: APR_HepG2_NuclearSize_24hr: Apredica 24-hour HepG2 Assay for Nuclear Size (AID 2282907)
Settings: high-content imaging, actives raise or lower the signal
Description: APR_HepG2_24hr is a cell-based, multiplexed-readout assay that uses HepG2, a human liver cell line, with measurements taken at 24 hours after chemical dosing in a 384-well plate.APR_HepG2_NuclearSize_24hr is one of 10 assay component(s) measured or calculated from the APR_HepG2_24hr assay. It is designed to make measurements of cell phenotype, a form of morphology reporter, as detected with fluorescence intensity signals by HCS Fluorescent Imaging technology.Data from the assay component APR_HepG2_NuclearSize_24hr was analyzed into 1 assay endpoint. This assay endpoint, APR_HepG2_NuclearSize_24hr, was analyzed with bidirectional fitting relative to DMSO as the negative control and baseline of activity. Using a type of morphology reporter, measures of all nuclear dna for gain or loss-of-signal activity can be used to understand the signaling at the nuclear-level. Furthermore, this assay endpoint can be referred to as a primary readout, because this assay has produced multiple assay endpoints where this one serves a signaling function. To generalize the intended target to other relatable targets, this assay endpoint is annotated to the cell morphology intended target family, where the subfamily is organelle conformation.
Cells were treated with dimethyl sulfoxide (DMSO) as a solvent control at a final concentration of 0.5% v/v or with compounds in DMSO with a resulting final DMSO concentration of 0.5% v/v. Compound treatment was done at concentrations of 0.39, 0.78, 1.56, 3.12, 6.24, 12.5, 25, 50, 100, and 200 uM in duplicate on each plate. Cells were treated with compounds for 1, 24, or 72 hr. Carbonyl […] m-chloro-phenylhydrazone (CCCP) and taxol were used as positive controls for mitochondrial function and cytoskeletal stability, respectively; DMSO served as the negative control for this experiment. Cells were fixed by the direct addition of 50 uL formaldehyde in Hank's Balanced Salt Solution (HBSS) to a final concentration of 3.7%. After incubation in the fixation medium for 30 min at room temperature (293-298 K), cells were rinsed twice with HBSS and treated with cell permeabilization buffer (16 uL of 0.5% Triton X-100) for 10 min at room temperature (293-298 K) before labeling. For mitochondrial membrane potential and mitochondrial measurements, pre-fixed cells were incubated with 50 uL of MitoTracker Red CMXRos (Invitrogen) at a concentration of 250 nM for 30 min before fixation. In the remaining cases, post-fixed cells were labeled by incubation with a multiplexed mixture of primary antibodies in HBSS for 60 min at room temperature (293-298 K) to detect immunoreactivity of c-Jun (1:500), phospho-histone H3 (1:100), phospho-histone H2A.x (1:200), p53 (1:400), alpha-tubulin (1:200) and Hoechst 33342 (2 ug/mL). Cells were labeled for multiplexed imaging on two separate plates: a) Hoechst 33342, MitoTracker Red, phospho-histone H3, and alpha-tubulin, and b) Hoechst 33342, phospho-histone H2A.x, and c-Jun. A final rinse with HBSS (50 uL) was performed before analysis. The primary and secondary antibodies for the proteins were phospho-histone H3 (rabbit anti-phospho-histone H3 and FITC-donkey anti-rabbit IgG), phospho-histone H2A.x (mouse anti-phospho-histone H2A.x and FITC-donkey anti-mouse IgG), c-Jun (rabbit anti-phospho-c-Jun and Cy3-donkey anti-rabbit IgG), p53 (sheep anti-p53 and Cy5-donkey anti-sheep IgG), alpha-tubulin (mouse anti-alpha-tubulin and Cy5-donkey anti-mouse IgG). These antibodies are available as the CellCiphr HepG2 assay kit (Millipore).Digital images of each well were captured using a Cellomics ArrayScan VTI (Thermo Scientific Cellomics) (0.8 NA objective, 0.63x optical coupler, and XF-93 filter set) at 20x magnification. The images were acquired using the autofocus feature of the ArrayScan instrument, which entails the following steps. First, the camera focuses on channel 1 (Hoechst 33342), where nuclei are identified. Second, a Z offset of 1 um is used for capturing mitochondria (MitoTracker Red). […]

Structure (SMILES)	outcome	AC50
Nc1nc(=S)c2[nH]cnc2[nH]1	inactive	–
CC(=O)OCC(COC(C)=O)OC(C)=O	inactive	–
Cc1occc(=O)c1O	inactive	–
O=C(N[C@@H](c1ccccc1)[C@@H]1CCCCN1)c1cccc(C(F)(F)F)c1Cl	–	17.4 µM (active)
O=C(Oc1ccccc1)c1cccc(C(=O)Oc2ccccc2)c1	inactive	–
CCCCOC(=O)CCCCC(=O)OCCCC	inactive	–
CN(C)CCCN(C)CCCN(C)C	inactive	–
Cc1ccc(C(C)(C)C)c(O)c1	–	112 µM (active)
Cc1ccc(-c2cc(C(F)(F)F)nn2-c2ccc(S(N)(=O)=O)cc2)cc1	–	118 µM (active)
CN(C)C(=O)NC1(c2ccccc2)CCN(CCC[C@]2(c3ccc(Cl)c(Cl)c3)CCCN(C(=O)c3ccccc3)C2)CC1	inactive	–
COC(=O)CCC(=O)OC	inactive	–
CCCCCCC(C=O)=Cc1ccccc1	inactive	–
O=C1OC(c2ccc(O)cc2)(c2ccc(O)cc2)c2ccccc21	inactive	–
O=C1c2c(O)cccc2Cc2cccc(O)c21	inactive	–
CC(C)OC(=O)C(C)(C)Oc1ccc(C(=O)c2ccc(Cl)cc2)cc1	inactive	–
CCN(CC)CCOc1ccc(C(=C(Cl)c2ccccc2)c2ccccc2)cc1	–	15.7 µM (active)
CCC(C)N(C)C(=O)c1cc2ccccc2c(-c2ccccc2Cl)n1 (stereo not given)	inactive	–
O=NO	inactive	–
Oc1ccccc1O	inactive	–
CC(=O)O[C@]1(C(C)=O)CC[C@H]2[C@@H]3C=C(Cl)C4=CC(=O)[C@@H]5C[C@@H]5[C@]4(C)[C@H]3CC[C@@]21C	inactive	–

Structure (SMILES)	outcome	AC50
CC(C)NCC(O)c1ccc(O)c(O)c1 (stereo not given)	inactive	–
CC1(C)C(=O)NC(=O)N1CO	inactive	–
Cc1cn([C@H]2C=C[C@@H](CO)O2)c(=O)[nH]c1=O	inactive	–
COC(=O)CCCC(=O)OC	inactive	–
O=C(NS(=O)(=O)/C=C/c1cccs1)c1ccc(F)cc1Br	inactive	–
O=C1O[C@H]([C@H](O)CO)C(O)=C1O	inactive	–
C=CCCCCCCCCCCCC	inactive	–
CCc1cc(C2=C(C(=O)O)N(c3ccccc3C(F)(F)F)S(=O)(=O)c3ccccc32)cc2c1OCO2	inactive	–
O=C(O)CC(O)(CC(=O)O)C(=O)O	inactive	–
CN(C)C(=O)NC1(c2ccccc2)CCN(CC[C@@]2(c3ccc(F)c(F)c3)CN(C(=O)c3ccccc3)CCO2)CC1	inactive	–
CCCCCCCCCCCCCCOS(=O)(=O)O	inactive	–
S=c1[nH]c2ccccc2s1	inactive	–
CC(C)(C)c1ccccc1	inactive	–
CC(C)c1cccc(C(C)C)c1	inactive	–
CC(=O)S[C@H](C(=O)N[C@H]1Cc2ccccc2[C@H]2CCC[C@@H](C(=O)O)N2C1=O)C(C)C	inactive	–
CCCCC(CC)COP(=O)(OCC(CC)CCCC)OCC(CC)CCCC (stereo not given)	inactive	–
CC(C)(O)c1ccc(CNC(=O)c2cccnc2Oc2ccc(F)cc2)cc1	inactive	–
CC(C)c1cccc(C(C)C)c1NC(=O)NS(=O)(=O)c1cc(C(C)(C)O)co1	inactive	–
CCCCC(CC)CO (stereo not given)	inactive	–
C/C=C/C=C/C(=O)O	inactive	–
